Data taken from PubChem BioAssay (EPA / NIEHS).
Inconclusive results are not listed. Active and inactive are the calls of the source. Rule for the calls, unless noted: active = hit-call score of the fitted dose curve at least 0.9, where 1 is the maximum; inactive = score below 0.9.

Tests used:
[1] = biological target: Aryl hydrocarbon receptor (Homo sapiens) (UniProt P35869); test: ATG_Ahr_CIS: Attagene CIS-FACTORIAL HepG2 Assay for human Aryl Hydrocarbon Receptor (Ahr) (AID 2282930); settings: HepG2 AhR cis-factorial reporter transcription; actives raise or lower the signal
How it was run: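 Transient MRTU transfection of HepG2 → 24 h compound exposure → total RNA, oligo(dT) RT → PCR, 6-FAM extension, HpaI cut → CE fluorescence. DMSO = baseline; bidirectional curve fit.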

[2] = biological target: Transcription factor E2F1 (Homo sapiens) (UniProt Q01094); test: ATG_E2F_CIS: Attagene CIS-FACTORIAL HepG2 Assay for human E2F Transcription Factor 1 (AID 2282935); settings: HepG2 Attagene cis-reporter, E2F reporter RNA transcripts; actives raise or lower the signal
How it was run: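 Fluorescent RT-PCR products, digested with HpaI for 2 h at 37 C, are separated by capillary electrophoresis. Source RNA comes from transfected HepG2 cultures treated for 24 h.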

[3] = ATG_M_61_CIS: Attagene CIS-FACTORIAL HepG2 Assay for M61 Transcription Factor (Internal Marker) (AID 2282937); settings: HepG2 Attagene CIS-FACTORIAL M61 internal marker reporter; actives raise or lower the signal
How it was run: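 This endpoint serves as an internal background control within a multiplexed HepG2 cis-reporter panel. Cells are exposed for 24 h; reporter mRNA is amplified, fluorescently labelled and sized by capillary electrophoresis, with DMSO as negative control.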

[4] = ATG_GLI_CIS: Attagene CIS-FACTORIAL HepG2 Assay for human Zinc Finger Protein GLI1 (AID 2282945); settings: HepG2, Attagene cis-factorial reporter mRNA, GLI element; actives raise or lower the signal
How it was run: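 Bidirectional curve fits relative to DMSO, using reporter mRNA levels from RT-PCR plus capillary electrophoresis. Cells were HepG2 transiently carrying cis-regulated reporter constructs, harvested 24 h after dosing.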

[5] = biological target: Hypoxia-inducible factor 1-alpha (Homo sapiens) (UniProt Q16665); test: ATG_HIF1a_CIS: Attagene CIS-FACTORIAL HepG2 Assay for human Hypoxia Inducible Factor 1 (HIF1A) (AID 2282951); settings: HepG2 Attagene cis-factorial HIF1a reporter transcription; actives raise or lower the signal
How it was run: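 HepG2, transient cis-reporter library, 24 h dosing. RNA → RT (oligo dT) → PCR → 6-FAM primer extension → HpaI → CE. Bidirectional curve fit vs DMSO.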

[6] = biological target: Heat shock factor protein 1 (Homo sapiens) (UniProt Q00613); test: ATG_HSE_CIS: Attagene CIS-FACTORIAL HepG2 Assay for human Heat Shock Transcription Factor 1 (HSE) (AID 2282953); settings: HepG2 HSE cis-reporter, Attagene RNA transcription; actives raise or lower the signal
How it was run: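 Endogenous transcription factor activity in transiently transfected HepG2, read as reporter mRNA by RT-PCR with fluorescent capillary electrophoresis after 24 h. Gain or loss of signal fitted versus DMSO baseline.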

[7] = ATG_PXRE_CIS: Attagene CIS-FACTORIAL HepG2 Assay for human Pregnane X Receptor Element (PXRE) (AID 2282957); settings: HepG2 Attagene CIS-FACTORIAL PXRE reporter, mRNA; actives raise or lower the signal
How it was run: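 Using HepG2 transfected with multiple reporter transcription units, endogenous factor-driven transcription was scored as reporter mRNA after 24 h exposure.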

[8] = ATG_SREBP_CIS: Attagene CIS-FACTORIAL HepG2 Assay for human Sterol Regulatory Element Binding (SREBP) (AID 2282962); settings: HepG2 Attagene cis-factorial SREBP reporter, mRNA; actives raise or lower the signal
How it was run: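 Readout: fluorescent reporter-transcript peaks resolved by capillary electrophoresis after RT-PCR. Cells were human HepG2 carrying transfected cis-promoter reporter constructs, dosed for 24 h. Gain or loss of signal was fitted against DMSO controls.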

[9] = ATG_TA_CIS: Attagene CIS-FACTORIAL HepG2 Assay for human TA Basal Promoter (AID 2282964); settings: HepG2 Attagene CIS-factorial TA basal promoter reporter; actives raise or lower the signal
How it was run: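 Background-control readout: TA basal promoter reporter mRNA, fitted in both directions relative to DMSO. Measured by RT-PCR and capillary electrophoresis 24 hours after treating HepG2 human liver cells transiently carrying multiplexed cis-regulated reporter constructs.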

[10] = ATG_TCF_b_cat_CIS: Attagene CIS-FACTORIAL HepG2 Assay for human T-Cell-Factor with beta-catenin (TCF/b-cat) (AID 2282965); settings: HepG2 TCF/beta-catenin cis-reporter transcription, actives raise or lower the signal
How it was run: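 Endogenous transcription factor activity is captured through cis-promoter reporter constructs transiently introduced into human HepG2 liver cells. Induced reporter mRNA is measured after 24 h and fitted bidirectionally relative to DMSO.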

[11] = ATG_TAL_CIS: Attagene CIS-FACTORIAL HepG2 Assay for human TAL Basal Promoter (AID 2282966); settings: HepG2 Attagene cis-factorial TAL promoter reporter; actives raise or lower the signal;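 note: background control endpoint measuring basal TAL promoter reporter mRNA not a specific factor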
How it was run: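 After 24 hours of chemical exposure, transfected HepG2 cells yielded RNA that was converted to 6-FAM-labelled, HpaI-digested reporter fragments for capillary electrophoresis. Values derive from bidirectional fitting against DMSO controls.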

[12] = ATG_TGFb_CIS: Attagene CIS-FACTORIAL HepG2 Assay for human Transforming Growth Factor (TGF) (AID 2282967); settings: HepG2 Attagene CIS TGFb reporter, mRNA transcription; actives raise or lower the signal
How it was run: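 Endogenous TGFB1-linked transcription factor activity read as reporter mRNA via RT-PCR and capillary electrophoresis, 24 h after dosing transiently transfected HepG2 cells. Gain or loss of signal fitted relative to DMSO.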

[13] = biological target: X-box-binding protein 1 (Homo sapiens) (UniProt P17861); test: ATG_Xbp1_CIS: Attagene CIS-FACTORIAL HepG2 Assay for human X-box Binding Protein 1 (XBP1) (AID 2282972); settings: HepG2 XBP1 cis-element reporter, Attagene multiplex; actives raise or lower the signal
How it was run: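 Read-out: fluorescent reporter mRNA fragments resolved by capillary electrophoresis after RT-PCR. Human HepG2 liver cells carried transfected cis-promoter reporter units and were exposed to chemicals for 24 hours. Gain or loss of signal fitted relative to DMSO baseline.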

[14] = biological target: Hepatocyte nuclear factor 4-alpha (Homo sapiens) (UniProt P41235); test: ATG_HNF4a_TRANS: Attagene TRANS-FACTORIAL HepG2 Assay for human Hepatocyte Nuclear Factor 4 alpha (HNF4a) (AID 2282982; active = hit-call score of the fitted dose curve at least 0.9, where 1 is the maximum); settings: HepG2 HNF4a transactivation reporter, mRNA readout
How it was run: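 Multiplexed reporter assay: transfected HepG2, 24 h exposure, total RNA → oligo(dT) RT → PCR → 6-FAM extension → HpaI digest → CE fluorescence. DMSO = negative control.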

[15] = biological target: Transcriptional activator Myb (Homo sapiens) (UniProt P10242); test: ATG_Myb_CIS: Attagene CIS-FACTORIAL HepG2 Assay for human Myeloblastosis (Myb) Proto-Oncogene Transcription Factor (AID 2282986); settings: HepG2 Attagene CIS-FACTORIAL Myb reporter transcription; actives raise or lower the signal
How it was run: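 Endogenous transcription factor activity at a Myb-responsive cis element is reported in human liver HepG2 cells after 24 h chemical treatment. Reporter mRNA is detected by RT-PCR and capillary electrophoresis fluorescence, with DMSO as baseline.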

[16] = biological target: Nuclear respiratory factor 1 (Homo sapiens) (UniProt Q16656); test: ATG_NRF1_CIS: Attagene CIS-FACTORIAL HepG2 Assay for human Nuclear Respiratory Factor 1 (NRF1) Orphan Gene (AID 2282987); settings: HepG2 NRF1 cis-element reporter, Attagene multiplex; actives raise or lower the signal
How it was run: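 Human hepatoma HepG2 cells carrying transfected promoter-regulated reporter units were incubated with test chemicals for 24 h. Reporter transcripts were measured by RT-PCR plus capillary electrophoresis, and endpoints derived by bidirectional fitting with DMSO as baseline.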

[17] = ATG_NFI_CIS: Attagene CIS-FACTORIAL HepG2 Assay for human Nuclear Factor I (NFI) (AID 2282989); settings: HepG2 cis-regulatory reporter, NFI response element transcription; actives raise or lower the signal
How it was run: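 Reporter transcripts were measured by RT-PCR with fluorescent primer extension and capillary electrophoresis 24 h post-treatment. HepG2 cells carried transiently transfected cis-regulated reporter constructs reporting endogenous factor activity; gain or loss fitted against DMSO baseline.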

[18] = biological target: Myc proto-oncogene protein (Homo sapiens) (UniProt P01106); test: ATG_Myc_CIS: Attagene CIS-FACTORIAL HepG2 Assay for human Myelocytomatosis (Myc) Proto-Oncogene Transcription Factor (AID 2282990); settings: HepG2, Attagene cis-reporter transcription factor activity; actives raise or lower the signal
How it was run: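 HepG2, transient MRTU transfection (cis promoters, endogenous TFs); 24 h dosing; TriZol RNA → oligo(dT) RT → PCR → 6-FAM primer extension → HpaI cut → CE. Bidirectional fit vs DMSO.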

[19] = ATG_Oct_MLP_CIS: Attagene CIS-FACTORIAL HepG2 Assay for human Octamer-Binding Transcription Factor (Oct) (AID 2282993); settings: HepG2 Attagene cis-factorial Oct reporter, mRNA; actives raise or lower the signal
How it was run: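 Readout is reporter transcript level from RT-PCR with fluorescent primer extension and capillary electrophoresis, fitted in both directions against DMSO. Transfected HepG2 reporter units report endogenous factor activity after 24 h dosing.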

[20] = ATG_RORE_CIS: Attagene CIS-FACTORIAL HepG2 Assay for human RAR-related Orphan Receptor Element (RORE) (AID 2282959); settings: HepG2 Attagene cis-factorial RORE reporter, mRNA; actives raise or lower the signal
How it was run: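 Multiplexed reporter assay measuring mRNA induction from a cis promoter element in transiently transfected HepG2 cells after 24 h treatment. Detection via RT-PCR and capillary electrophoresis fluorescence; DMSO serves as baseline.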

Measured: AC50

Aryl hydrocarbon receptor (Homo sapiens), sequence (P35869 whole entry, looked up): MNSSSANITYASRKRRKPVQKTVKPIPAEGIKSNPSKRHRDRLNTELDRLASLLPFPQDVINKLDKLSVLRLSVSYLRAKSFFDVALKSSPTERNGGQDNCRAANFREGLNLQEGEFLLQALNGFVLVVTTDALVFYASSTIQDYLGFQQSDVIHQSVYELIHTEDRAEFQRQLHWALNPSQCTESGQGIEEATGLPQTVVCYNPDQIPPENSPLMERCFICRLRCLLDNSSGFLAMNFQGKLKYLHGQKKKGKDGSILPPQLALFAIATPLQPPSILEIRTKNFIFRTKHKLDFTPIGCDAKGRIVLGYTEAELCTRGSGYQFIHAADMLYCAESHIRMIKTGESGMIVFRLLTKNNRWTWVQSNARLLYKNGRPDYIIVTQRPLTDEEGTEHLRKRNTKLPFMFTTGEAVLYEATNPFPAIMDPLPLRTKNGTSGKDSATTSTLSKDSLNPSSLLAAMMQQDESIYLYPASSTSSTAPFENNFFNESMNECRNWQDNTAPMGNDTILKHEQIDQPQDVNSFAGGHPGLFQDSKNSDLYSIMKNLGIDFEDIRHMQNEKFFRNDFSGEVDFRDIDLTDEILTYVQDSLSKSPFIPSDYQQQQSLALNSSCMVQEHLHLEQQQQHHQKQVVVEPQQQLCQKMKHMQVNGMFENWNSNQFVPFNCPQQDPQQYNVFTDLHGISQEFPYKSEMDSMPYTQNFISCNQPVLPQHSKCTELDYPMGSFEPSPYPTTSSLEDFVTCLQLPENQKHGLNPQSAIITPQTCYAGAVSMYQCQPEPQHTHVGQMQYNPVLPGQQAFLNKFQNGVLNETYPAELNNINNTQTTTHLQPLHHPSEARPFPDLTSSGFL
Hepatocyte nuclear factor 4-alpha (Homo sapiens), sequence (P41235 whole entry, looked up): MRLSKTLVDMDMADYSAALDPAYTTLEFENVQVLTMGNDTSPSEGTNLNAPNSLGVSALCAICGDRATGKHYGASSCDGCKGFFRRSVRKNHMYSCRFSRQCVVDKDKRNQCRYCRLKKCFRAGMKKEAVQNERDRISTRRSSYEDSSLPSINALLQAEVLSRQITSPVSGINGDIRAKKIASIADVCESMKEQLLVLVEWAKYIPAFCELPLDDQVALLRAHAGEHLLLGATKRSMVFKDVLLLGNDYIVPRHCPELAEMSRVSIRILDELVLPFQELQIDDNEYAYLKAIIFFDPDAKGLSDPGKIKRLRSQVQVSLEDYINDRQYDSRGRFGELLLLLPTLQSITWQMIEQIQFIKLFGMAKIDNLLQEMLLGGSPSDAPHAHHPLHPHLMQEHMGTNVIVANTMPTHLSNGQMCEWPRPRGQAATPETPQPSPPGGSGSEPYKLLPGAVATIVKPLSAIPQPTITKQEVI
Transcription factor E2F1 (Homo sapiens), sequence (Q01094 whole entry, looked up): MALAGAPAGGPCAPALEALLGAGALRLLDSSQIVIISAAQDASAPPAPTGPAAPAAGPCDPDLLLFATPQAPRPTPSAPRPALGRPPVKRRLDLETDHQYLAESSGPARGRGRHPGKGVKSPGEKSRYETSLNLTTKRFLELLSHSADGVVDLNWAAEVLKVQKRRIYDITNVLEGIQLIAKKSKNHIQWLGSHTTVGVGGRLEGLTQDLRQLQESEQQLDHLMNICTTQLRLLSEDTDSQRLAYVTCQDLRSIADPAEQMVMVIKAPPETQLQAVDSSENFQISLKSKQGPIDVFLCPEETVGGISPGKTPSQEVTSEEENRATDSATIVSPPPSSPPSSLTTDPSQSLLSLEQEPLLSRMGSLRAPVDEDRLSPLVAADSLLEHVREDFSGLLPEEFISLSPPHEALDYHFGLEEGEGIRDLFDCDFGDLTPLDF
Myc proto-oncogene protein (Homo sapiens), sequence (P01106 whole entry, looked up): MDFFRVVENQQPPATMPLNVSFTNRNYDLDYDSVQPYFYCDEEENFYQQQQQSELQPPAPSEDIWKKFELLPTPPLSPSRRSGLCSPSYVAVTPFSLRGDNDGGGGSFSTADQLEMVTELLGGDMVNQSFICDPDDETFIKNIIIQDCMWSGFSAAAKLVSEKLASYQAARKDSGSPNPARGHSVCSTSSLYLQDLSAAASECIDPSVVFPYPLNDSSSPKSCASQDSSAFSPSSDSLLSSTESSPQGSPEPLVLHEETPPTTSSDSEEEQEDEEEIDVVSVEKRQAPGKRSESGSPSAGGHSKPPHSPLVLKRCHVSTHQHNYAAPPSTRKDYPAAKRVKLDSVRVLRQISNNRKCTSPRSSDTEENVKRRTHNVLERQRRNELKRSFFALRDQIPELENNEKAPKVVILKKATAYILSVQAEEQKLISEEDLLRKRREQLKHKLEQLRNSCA
X-box-binding protein 1 (Homo sapiens), sequence (P17861 whole entry, looked up, the tested form may be a part): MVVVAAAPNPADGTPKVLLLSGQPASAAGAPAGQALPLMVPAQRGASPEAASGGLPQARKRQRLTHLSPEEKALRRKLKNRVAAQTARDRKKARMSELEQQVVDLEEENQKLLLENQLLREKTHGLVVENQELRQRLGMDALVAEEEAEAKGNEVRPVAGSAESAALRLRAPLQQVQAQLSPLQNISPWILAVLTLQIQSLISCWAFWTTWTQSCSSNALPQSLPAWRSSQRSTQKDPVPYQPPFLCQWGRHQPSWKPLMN
Transcriptional activator Myb (Homo sapiens), sequence (P10242 whole entry, looked up): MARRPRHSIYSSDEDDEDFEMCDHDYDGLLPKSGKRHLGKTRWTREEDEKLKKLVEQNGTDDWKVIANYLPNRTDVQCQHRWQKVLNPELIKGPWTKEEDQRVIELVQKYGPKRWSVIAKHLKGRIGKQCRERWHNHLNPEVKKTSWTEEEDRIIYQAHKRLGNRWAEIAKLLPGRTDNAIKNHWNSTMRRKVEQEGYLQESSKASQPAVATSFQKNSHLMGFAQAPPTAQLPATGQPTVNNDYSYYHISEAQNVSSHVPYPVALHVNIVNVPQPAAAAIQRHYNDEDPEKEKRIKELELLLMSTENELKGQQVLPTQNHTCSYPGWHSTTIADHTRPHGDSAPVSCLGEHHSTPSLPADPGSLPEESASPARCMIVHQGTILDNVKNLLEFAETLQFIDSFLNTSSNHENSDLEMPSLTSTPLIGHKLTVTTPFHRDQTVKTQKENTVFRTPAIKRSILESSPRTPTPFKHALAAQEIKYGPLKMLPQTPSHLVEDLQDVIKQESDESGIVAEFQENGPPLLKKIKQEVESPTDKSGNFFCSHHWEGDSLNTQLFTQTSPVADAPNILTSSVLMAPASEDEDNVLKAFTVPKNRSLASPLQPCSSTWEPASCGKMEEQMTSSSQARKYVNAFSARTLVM
Heat shock factor protein 1 (Homo sapiens), sequence (Q00613 whole entry, looked up): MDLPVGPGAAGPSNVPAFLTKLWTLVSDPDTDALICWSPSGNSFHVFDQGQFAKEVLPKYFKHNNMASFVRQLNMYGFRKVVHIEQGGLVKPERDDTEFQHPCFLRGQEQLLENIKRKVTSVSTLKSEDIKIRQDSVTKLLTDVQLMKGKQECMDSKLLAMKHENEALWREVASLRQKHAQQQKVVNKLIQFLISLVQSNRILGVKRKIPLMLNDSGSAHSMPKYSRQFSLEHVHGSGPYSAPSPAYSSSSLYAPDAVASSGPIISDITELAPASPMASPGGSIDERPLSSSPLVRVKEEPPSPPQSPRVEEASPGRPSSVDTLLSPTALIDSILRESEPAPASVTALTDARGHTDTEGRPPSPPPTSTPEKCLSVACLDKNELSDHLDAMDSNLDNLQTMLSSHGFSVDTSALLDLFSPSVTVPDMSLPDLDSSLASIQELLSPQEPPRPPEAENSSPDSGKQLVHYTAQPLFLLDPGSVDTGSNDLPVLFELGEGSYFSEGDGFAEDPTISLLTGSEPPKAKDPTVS
Hypoxia-inducible factor 1-alpha (Homo sapiens), sequence (Q16665 whole entry, looked up): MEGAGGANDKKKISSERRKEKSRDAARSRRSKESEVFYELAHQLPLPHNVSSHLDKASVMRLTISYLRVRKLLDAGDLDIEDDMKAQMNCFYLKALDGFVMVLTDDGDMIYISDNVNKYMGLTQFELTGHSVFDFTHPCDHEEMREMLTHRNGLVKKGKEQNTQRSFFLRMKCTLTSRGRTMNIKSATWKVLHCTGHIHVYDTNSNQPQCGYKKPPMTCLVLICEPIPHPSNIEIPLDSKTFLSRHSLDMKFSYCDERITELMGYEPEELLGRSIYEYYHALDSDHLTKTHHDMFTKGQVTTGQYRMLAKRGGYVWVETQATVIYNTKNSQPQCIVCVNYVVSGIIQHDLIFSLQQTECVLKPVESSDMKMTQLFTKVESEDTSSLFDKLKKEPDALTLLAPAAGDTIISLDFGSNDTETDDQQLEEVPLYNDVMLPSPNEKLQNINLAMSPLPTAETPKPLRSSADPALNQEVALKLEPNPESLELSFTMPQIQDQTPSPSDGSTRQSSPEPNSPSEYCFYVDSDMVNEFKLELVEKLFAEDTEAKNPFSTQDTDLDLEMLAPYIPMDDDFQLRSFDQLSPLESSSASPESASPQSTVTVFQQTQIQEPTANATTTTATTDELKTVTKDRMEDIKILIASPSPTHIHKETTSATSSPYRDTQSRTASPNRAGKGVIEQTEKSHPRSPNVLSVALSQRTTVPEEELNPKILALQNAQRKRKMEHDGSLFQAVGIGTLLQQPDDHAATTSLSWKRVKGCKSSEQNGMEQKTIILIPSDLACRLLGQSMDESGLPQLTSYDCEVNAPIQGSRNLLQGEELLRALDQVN
Nuclear respiratory factor 1 (Homo sapiens), sequence (Q16656 whole entry, looked up): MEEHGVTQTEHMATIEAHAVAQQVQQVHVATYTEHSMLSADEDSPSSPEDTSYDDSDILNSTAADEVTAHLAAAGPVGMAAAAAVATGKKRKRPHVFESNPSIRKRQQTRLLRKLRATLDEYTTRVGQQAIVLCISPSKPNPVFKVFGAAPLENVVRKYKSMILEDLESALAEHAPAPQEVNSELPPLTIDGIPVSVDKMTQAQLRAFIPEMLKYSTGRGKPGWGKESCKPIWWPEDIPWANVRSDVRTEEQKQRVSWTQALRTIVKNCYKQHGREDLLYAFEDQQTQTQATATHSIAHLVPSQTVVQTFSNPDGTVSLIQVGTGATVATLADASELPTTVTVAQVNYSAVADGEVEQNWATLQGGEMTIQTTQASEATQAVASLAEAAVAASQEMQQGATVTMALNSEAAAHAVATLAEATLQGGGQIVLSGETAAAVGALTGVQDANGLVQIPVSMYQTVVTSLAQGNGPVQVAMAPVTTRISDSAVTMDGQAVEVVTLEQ

O=C=Nc1ccccc1
active: [1] 9.05 µM | [7] 11.7 µM
not listed: [20]
inactive: all other assays above

C=CC(=O)OCCCCOC(=O)C=C
active: [5] 63.6 µM | [7] 158 µM | [8] 80.9 µM | [10] 60.4 µM | [19] 37.7 µM
not listed: [2] | [20]
inactive: all other assays above

O=C(CCN1CC1)OCC(CO)(COC(=O)CCN1CC1)COC(=O)CCN1CC1
not listed: [3] | [4]
inactive: all other assays above

O=C1C=CC(=O)C=C1
active: [1] 2.15 µM
not listed: [5] | [7] | [19]
inactive: all other assays above

O=[N+]([O-])O
not listed: [7] | [11] | [20]
inactive: all other assays above

C[N+](=O)[O-]
inactive: all assays above

CN(C)N
inactive: all assays above

CNC(=O)Oc1cc(C)c(SC)c(C)c1
active: [7] 26.7 µM | [13] 68.3 µM | [19] 68.7 µM
inactive: all other assays above

Nc1ccc([N+](=O)[O-])cc1N
active: [1] 24.7 µM
not listed: [2]
inactive: all other assays above

Cc1ccc(OP(=O)(Oc2ccc(C)cc2)Oc2ccc(C)cc2)cc1 (tested in a mixture with another compound)
not listed: [6] | [7] | [11] | [14] | [20]
inactive: all other assays above

CC1(C)[C@H](C(=O)O[C@H](C#N)c2cccc(Oc3ccccc3)c2)[C@@H]1C=C(Br)Br
active: [7] 0.312 µM | [12] 56.7 µM
not listed: [11] | [14]
inactive: all other assays above

CN(N=O)c1ccccc1
not listed: [8]
inactive: all other assays above

C[N+](C)(C)CC(=O)[O-]
not listed: [2] | [5] | [8] | [14]
inactive: all other assays above

CCOC(=O)COc1ccc(Cl)cc1Cl
not listed: [1] | [14]
inactive: all other assays above

CCOC(=O)N(C)N=O
active: [7] 26.1 µM
not listed: [8] | [14]
inactive: all other assays above

S=c1[nH]c2ccccc2[nH]1
inactive: all assays above

O=C(NC(=O)c1c(F)cccc1F)Nc1ccc(Oc2ccc(C(F)(F)F)cc2Cl)cc1F
active: [1] 8.23 µM | [7] 3.15 µM
not listed: [2] | [4]
inactive: all other assays above

CC(=O)C=Cc1ccccc1
active: [6] 152 µM | [7] 26 µM | [15] 128 µM
not listed: [19]
inactive: all other assays above

O=C(O)CCl
not listed: [1] | [3]
inactive: all other assays above

COCC(=O)N(c1c(C)cccc1C)N1CCOC1=O
not listed: [1] | [4] | [7]
inactive: all other assays above

c1ccc(Nc2ccc3ccccc3c2)cc1
not listed: [1] | [3] | [7] | [8] | [11]
inactive: all other assays above
